Records with an inconclusive call do not appear. A call without a number means that no potency is given here. A number with no mark means an inactive call. Calls of active or inactive are those of the source. Calls follow the shape of the dose curve; as a rule, active = well fitted cell-killing curve with a large enough effect; inconclusive = small, poorly fitted or top-dose-only effect, or effect the other way; inactive = no such curve, though single readings can be large or run the other way.
Potency is read from the fitted curve at half-maximal effect.

The nature of the assay: Viability qHTS for spleen associated tyrosine kinase inhibitor (SYKi) drug resistant MV4-11 cells (AID 1963824). Also: nearly all actives have a fitted effect of over 35% in size. To be noted: SYKi-resistant MV4-11 viability, CellTiter-Glo, 72 h; series mostly up to 45 µM. The procedure, abridged: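 SYK inhibitor-resistant MV4-11 AML cells, 500 per well, added to predispensed compounds and incubated 72 hr at 37 C, 5% CO2. Viability measured by CellTiter-Glo luminescence after 10 min at room temperature.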
Regarding `C[C@@H]1CC[C@]2(C(=O)O[C@@H]3O[C@H](CO)[C@@H](O)[C@H](O)[C@H]3O)CC[C@]3(C)C(=CCC4[C@@]5(C)C[C@@H](O)[C@H](O)C(C)(C)C5CC[C@]43C)C2[C@]1(C)O` (some centres undefined), the Potency entry was “inactive”.

Turning to `COc1cc(Nc2nc3c(s2)CCCC3c2ccccc2)ccc1-n1cnc(C)c1` (centres undefined), the viability, % of control was 109% [at 9.25 µM]. In the case of `CCc1nn(CCO)c(CC)c1Oc1cc(C#N)cc(C#N)c1`, the Potency result is “inactive”. On the same count and under the same terms, in the case of `COc1c2c(c(C)c3c1C(=O)OC3)OC1(C)CC(O)C34OC(O)(CCC3(C)C1C2)OC4(C)C` (centres undefined) it was “inactive”; in that of `C/C=C1\[C@H](OC2OC(COC3OC(CO)C(O)C(O)C3O)C(O)C(O)C2O)OC=C(C(=O)OC)[C@H]1CC(=O)OCCc1ccc(O)cc1` (some centres undefined), “inactive”. With `CC(O)(C(=O)O)C1CCC2(C)C1CCC1(C)C2CCC2C3(C)CCC(O)C(C)(COC4OC(CO)C(O)C(O)C4O)C3CCC21C` (centres undefined), the Potency entry is “inactive”.

Turning to `COC(=O)c1ccccc1O[C@@H]1O[C@H](CO)[C@@H](O)[C@H](O)[C@H]1O[C@@H]1O[C@@H](C)[C@H](O)[C@@H](O)[C@H]1O`, the Potency result was “inactive”. In the case of `Cc1nc(Nc2ccc(F)cc2)nc(N2CCc3ccccc3C2C)c1C` (centres undefined), the Potency was 14.6 µM (active). Take `CC(C)C1=CCC(C)(O)C(OC2OC(CO)C(O)C(O)C2O)C1` (centres undefined): the Potency entry is “inactive”.

(Values after PubChem BioAssay (NCATS).)
